Assay outcomes: PubChem, The Scripps Research Institute Molecular Screening Center
SF-1 inh = inhibitors of human SF-1, primary screen, cell-based, CHO-K1, Gal4-SF-1 LBD, luciferase luminescence | Steroidogenic factor 1 (Homo sapiens), Q13285 | CHO-K1 Gal4-SF-1 LBD luciferase reporter | inhibition, % at 10 µM | 65,000 tested, 0.55% active | AID 525, 2006;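 active means inhibition above the mean inhibition of all tested compounds plus 3 SD, cut at about 48% in these data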
Target sequence (Q13285 whole entry, looked up, the tested form may be a part): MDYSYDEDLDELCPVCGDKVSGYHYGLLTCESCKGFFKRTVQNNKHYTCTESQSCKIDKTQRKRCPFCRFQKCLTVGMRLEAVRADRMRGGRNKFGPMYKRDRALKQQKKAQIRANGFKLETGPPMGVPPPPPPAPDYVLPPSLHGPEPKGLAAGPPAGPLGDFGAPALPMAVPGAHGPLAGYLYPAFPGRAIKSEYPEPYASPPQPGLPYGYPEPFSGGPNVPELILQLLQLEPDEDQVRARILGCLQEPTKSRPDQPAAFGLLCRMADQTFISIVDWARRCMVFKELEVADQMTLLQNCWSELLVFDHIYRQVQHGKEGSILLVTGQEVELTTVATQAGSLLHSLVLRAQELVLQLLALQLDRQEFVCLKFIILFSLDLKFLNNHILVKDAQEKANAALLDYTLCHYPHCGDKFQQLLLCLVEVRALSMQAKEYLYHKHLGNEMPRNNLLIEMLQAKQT
Numbers stand for hits; 0 = inactive. This excerpt belongs to a sample that is enriched for hits.

SMILES	SF-1 inh
Cc1ccc(NC2=NC(c3ccc(C)cc3)n3c(nc(C)cc3=O)N2)cc1 (stereo not given)	0
CS(=O)(=O)N1CCCC(C(=O)NCCN2CCC(Cc3ccccc3)CC2)C1 (stereo not given)	0
CC(=O)c1c(C)[nH]c(C(=O)Nc2ccc3c(c2)OCCO3)c1C	0
CCN(CCCNC(=O)CC1Oc2ccc(C)cc2NC1=O)Cc1ccccc1 (stereo not given)	0
Cc1cccc(-n2ncc3c(NCc4ccco4)ncnc32)c1	0
COc1ccc(N2CC(C(=O)Nc3ccc(N4CCOCC4)cc3)CC2=O)cc1 (stereo not given)	0
Nc1nc(-c2ccc3c(c2)OCCO3)cs1	0
CC(=O)C1=C(c2ccccc2)NC(=O)NC1c1ccccc1OCC#N (stereo not given)	0
Cc1cccc2cc(C#N)c(NCCNC(=O)NC3CCCCC3)nc12	0
Brc1ccc(-c2nc(-c3cccnc3)no2)o1	0
O=C(Nc1nnc(C2CCCCC2)s1)c1ccco1	0
COc1cccc(-c2cc(C(=O)NCCN3CCOCC3)no2)c1	0
c1ccc(-c2ccc(-c3ccccn3)nn2)nc1	53
COc1cc(C2C(C#N)=C(N)Oc3cc(C)n(CC4CCCO4)c(=O)c32)cc2c1OCO2 (stereo not given)	0
COc1ccc(-n2ncc3c(N(C)C4CCCCC4)ncnc32)cc1	74
COc1cc2ccccc2cc1C(=O)Nc1cccnc1	0
CCN(CC)CCCN1C(=O)C(O)=C(C(=O)c2cc3cccc(OC)c3o2)C1c1ccncc1 (stereo not given)	0
CC(C)c1nc2oc3c(N4CCNCC4)ncnc3c2c2c1CCC2	0
CCC(NC(=O)Nc1nnc(C(F)(F)F)s1)(C(F)(F)F)C(F)(F)F	94
CN(C)c1nc(N)nc(-c2nc3ccccc3s2)n1	0
COc1ccc(-c2cc(C(=O)O)c(C)o2)cc1OC	51
Cc1c(C(=O)O)sc(=S)n1CCOc1ccccc1	0
O=c1[nH]c(CN2CCN(Cc3ccccc3)CC2)nc2sc3c(c12)CCC3	0
O=C(O)c1ccc(COc2c(F)c(F)cc(F)c2F)cc1	0
CCn1c(SCc2cccnc2)nnc1-c1c[nH]c2ccccc12	0
SMILES	SF-1 inh
Oc1ccc(-c2nnc(SCC3CCCCC3)o2)cc1	0
COC(=O)c1nn(-c2ccc(-c3ccccc3)cc2)cc1O	56
CC1=CC(C)=Nc2ccc(C)cc2N1	0
O=C1CC(N2CCOCC2)C(=O)N1CCc1ccccc1 (stereo not given)	0
COc1ccc(-c2nc(SC)n(C(=O)c3ccco3)n2)cc1	0
CC(NC(=O)C1CCN(c2nnc(-n3cccc3)s2)CC1)C12CC3CC(CC(C3)C1)C2 (stereo not given)	0
Cc1ccc(S(=O)(=O)Nc2cccc3ncccc23)s1	91
CC(C)Oc1ccc(NC(=O)Oc2ccccc2)cc1	0
Cc1ccc(N2C(=O)c3ccccc3C2O)nc1 (stereo not given)	56
CCCCSC1=C(C#N)C(c2ccccc2C)C(C(=O)OCC)C(=O)N1 (stereo not given)	0
COc1nc(OC)nc(N2CCC(C(=O)NCC3CCCCC3)CC2)n1	0
CCOC(=O)c1oc2ccc(S(=O)(=O)Nc3ccc4c(c3)n(C)c(=O)n4C)cc2c1C	57
CCn1c(SCC(=O)c2ccc3c(c2)OCCO3)nnc1C(C)C	0
CCOC(=O)c1ccc(NC(=O)CSCc2ccco2)cc1	0
Cc1nc2ccc(NC(=O)Cn3cnc4c3c(=O)n(C)c(=O)n4C)cc2s1	0
Cc1ccc(C(=O)/C=C/Nc2ccccn2)cc1	83
O=C(CCS(=O)(=O)c1ccc(Br)cc1)N1CCN(c2ccccc2F)CC1	0
CCOC(=O)N1CCN(CC(=O)Nc2cc(OCC)ccc2OCC)CC1	0
c1ccc(-c2cn3nc(-c4ccccc4)sc3n2)cc1	51
O=c1c(-c2ccc(F)cc2)coc2c3c(ccc12)OCCO3	0
CCn1c(-c2ccc(N(C)C)cc2)nc2ccccc21	0
O=C(COc1ccccc1)Nc1ccc(-c2nnc(-c3ccco3)o2)cc1	0
COc1ccc(C(c2sc3nc(C)nn3c2O)N2CCC3(CC2)OCCO3)cc1 (stereo not given)	0
Cc1cc(C)c2cc(C(c3nnnn3CC3CCCO3)N3CCN4CCCC4C3)c(=O)[nH]c2c1 (stereo not given)	0
O=C(NCCN1CCCC1)c1ccc2c(=O)n(CCc3ccccc3)c(=O)[nH]c2c1	0
SMILES	SF-1 inh
Cc1ccnc2ccc(-c3nc4ccccc4o3)cc12	0
COc1ccc(CNC(=O)C2CCCN(S(=O)(=O)c3cnc[nH]3)C2)cc1 (stereo not given)	0
Cn1c(=O)c2c(ncn2CCCNC2=CC(C)(C)CC(=O)C2)n(C)c1=O	0
COc1ccc(OC)c(NS(=O)(=O)c2ccc(N3CCCC3=O)cc2)c1	53
COC(=O)C1=[N+]([O-])OC(C(=O)OC)C1c1c[nH]c2ccccc12 (stereo not given)	0
N#CC(C#N)=c1ccc2c(c1)NC1(CCCCC1)N=2	65
Oc1ccc(N2CCN(c3ncnc4sc5c(c34)CCC5)CC2)cc1	50
O=C(O)CSc1ccccn1	0
Clc1ccc(OCc2nc(-c3ccncc3)no2)c(Cl)c1	0
COc1cccc2c1C(=O)c1c(O)c3c(c(O)c1C2=O)C[C@@](O)(C(C)=O)C[C@@H]3O[C@H]1C[C@H](N)[C@H](O)[C@H](C)O1	89
O=c1[nH]cnc2c1N1CCC2CC1	0
CNC(=O)Nc1ccccc1NC(=O)NC	0
COC(=O)c1ccc(S(=O)(=O)NCCSc2nnc3c4ccccc4n(C)c3n2)cc1	0
COC(=O)N(C)CCCC1(C)C(=O)N(C)c2ccc(O)cc21 (stereo not given)	0
CCc1nnc2c3cnn(-c4ccc(C)c(C)c4)c3ncn12	0
COc1ccc(-c2cc(C(F)(F)F)nc(N3CCN(c4ccccc4)CC3)n2)cc1OC	0
Cc1cc(=O)[nH]c(N2CCCC2)n1	0
COc1ccc(OCc2ccc(C(=O)O)cc2)cc1	0
Cc1ccc(-c2csc(N3CCC(NS(=O)(=O)c4ccc5c(c4)OCCO5)CC3)n2)cc1	53
Cc1c(NC(=O)C(CC(=O)O)NCc2ccco2)c(=O)n(-c2ccccc2)n1C (stereo not given)	0
COc1cccc(-n2nnnc2SCC(=O)Nc2cccc(C)n2)c1	0
c1ccc2nc(-c3nc4ccccc4o3)ccc2c1	64
CCC1(CC)C(=O)NC(=O)NC1=NCCc1ccc(O)cc1	0
Cc1ccc2c(COC(=O)C3=COCCO3)cc(=O)oc2c1	0
Cc1cc(C)nc(NC2=NCC(=O)N2c2ccc3c(c2)OCCO3)n1	0
SMILES	SF-1 inh
Cn1c(-c2ccc(Br)o2)nc2ccccc21	0
CC1CCN(C(=O)C2Cc3ccccc3CN2S(=O)(=O)c2ccc(F)cc2)CC1 (stereo not given)	0
O=C(c1cc(-c2cccc(O)c2)on1)N1CCN(C(c2ccccc2)c2ccccc2)CC1	0
COc1ccc(Nc2nc(C)c3ccccc3n2)cc1	0
CC(C)(C)n1ncc2c(=O)n(CC(=O)NCc3ccccc3)cnc21	0
COCCn1c(C)cc(C(=O)COC(=O)c2n[nH]c3ccccc23)c1C	67
O=C(CCN1C(=O)C2CC=C(Cl)CC2C1=O)N1CCCCC1 (stereo not given)	0
C=CCOC(=O)c1sc(NC(=O)c2ccco2)nc1C	0
